{"source": "PubChem BioAssay (NCI)", "note": "This is part of a sample that, as a whole, favours compounds with a hit. Of some 83,000 tested, about 20% had one in any assay.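 Plates (96-well) were seeded with cells, treated with compound at one concentration, and incubated for 48 hours before percent growth was determined.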 Values without a mark were called inactive. Activity calls are given as the source filed them. Rule for the calls: active = growth percent below 10; inactive = the rest.", "data": [{"test_system": "786-0 renal", "assay": "NCI-60 one-dose screen, 48 h (100 = growth as untreated, 0 = no growth, -100 = all killed)", "conditions": "10 µM unless noted", "values": [{"smiles": "Cc1ccc(OCCOCCOCCOCCOc2ccc(C)n(O)c2=S)c(=S)n1O", "growth": "-5.93% (active)"}, {"smiles": "CCN(CC)CCCC(Nc1c2ccc(Cl)cc2nc2ccc(OC)cc12)c1ccncc1", "note": "(stereo not given)", "growth": "62.7%"}, {"smiles": "COc1cccc(C2C3=C(COC3=O)N(CCO)c3cc4c(cc32)OCCO4)c1", "note": "(stereo not given)", "growth": "19.3%"}, {"smiles": "CN(C)CC1C(=O)O[C@H]2[C@H]1CC/C(COC(=O)NCc1ccc(Cn3c(=O)sn(CCCI)c3=O)cc1)=C\\CC[C@@]1(C)O[C@@H]21", "note": "(stereo not given in full)", "growth": "-73.2% (active)"}, {"smiles": "CC(C)=CC(=O)C1C(=O)c2ccccc2C1=O", "growth": "105%"}, {"smiles": "Cn1cc(-c2ccc3c(Nc4cccc(NC(=O)Nc5cccc(F)c5)c4)ncnc3c2)cn1", "growth": "18.1%"}, {"smiles": "COc1cc2c(c(OC)c1OC)C(=O)CC(c1cccc(C(=O)Nc3ccc(Br)cc3)c1)O2", "note": "(stereo not given)", "growth": "71.8%"}, {"smiles": "COc1cc2nc3cc([N+](=O)[O-])ccc3c(NCCCNCCO)c2cc1OC", "growth": "-39.2% (active)"}, {"smiles": "CCOC(=O)C1=CCC(n2cc(F)c(=O)[nH]c2=O)O1", "note": "(stereo not given)", "growth": "107%"}, {"smiles": "Cc1nc2sc(C(=O)Nc3ccccc3)c(N)c2cc1C(O)c1ccccc1", "note": "(stereo not given)", "growth": "40.8%"}, {"smiles": "C=C(CNCCO)[C@@H]1CC[C@]2(CO)CC[C@]3(C)[C@H](CC[C@@H]4[C@@]5(C)CCC(NCCO)C(C)(C)[C@@H]5CC[C@]43C)[C@@H]12", "note": "(stereo not given in full)", "growth": "67.4%"}, {"smiles": "COC(=O)CCc1c(/C=C2\\N=C(c3ccc[nH]3)C=C2OC)[nH]c(C)c1C(=O)OCc1ccccc1", "growth": "-26.2% (active)"}, {"smiles": "CSc1nc(N)c2c(n1)NC(c1ccccc1)C1CCc3ccccc3C1=N2", "note": "(stereo not given)", "growth": "69.2%"}, {"smiles": "CC(CN)[C@@H]1CC[C@]2(CO)CC[C@]3(C)[C@H](CC[C@@H]4[C@@]5(C)CCC(NCCO)C(C)(C)[C@@H]5CC[C@]43C)[C@@H]12", "note": "(stereo not given in full)", "growth": "59.2%"}, {"smiles": "O=S(=O)(c1ccc(NCSc2nc3ccccc3s2)cc1)c1ccc(NCSc2nc3ccccc3s2)cc1", "growth": "99.6%"}, {"smiles": "COc1ccc(Cn2cc(C(=O)N=Nc3c(O)[nH]c4ccc(Br)cc34)nn2)cc1", "growth": "99.6%"}, {"smiles": "Oc1ccc(C(c2ccc(O)cc2)c2ccc(Cl)cn2)cc1", "growth": "86.8%"}, {"smiles": "O=C(Nc1cccc(Cn2c(=O)[nH]c3ccc(Oc4ncccn4)cc3c2=O)c1)c1cccc(Cl)c1", "growth": "65.8%"}, {"smiles": "Cc1ccc(C(=O)Nc2ccc(CN3CCN(C)CC3)c(C(F)(F)F)c2)cc1C#Cc1cnc(N)c2ccccc12", "growth": "-77.4% (active)"}, {"smiles": "C[C@H]1c2ccccc2CN1CCCOc1cc2c(cc1OCC1CC1)C1(CCCC1)C(N)=N2", "growth": "56.4%"}, {"smiles": "CC1=C2[C@@H](CC1)[C@]1(C)O[C@@](C(C)C)(C[C@H]1OC(=O)CO)[C@H]2OC(=O)CCCc1ccccc1", "growth": "79.2%"}, {"smiles": "Oc1ccc(Cc2ccc(O)c3ncccc23)c2cccnc12", "growth": "19%"}, {"smiles": "C=C(c1ccc(OC)c(/C=C/C(=O)c2cc(OC)c(OC)c(OC)c2)c1)c1cc(OC)c(OC)c(OC)c1", "growth": "-64.3% (active)"}, {"smiles": "COc1ccc(-c2nc(SCCC(C)C)nc(N/N=C(/C)c3ccc(N)cc3)c2C#N)cc1", "growth": "97.9%"}, {"smiles": "CCCCC1=C(Br)C(=O)c2ncccc2C1=O", "growth": "93.3%"}, {"smiles": "COc1ccc(/C(C)=C(\\c2ccc(Cl)cc2)c2ccc(OCCCN(C)C)cc2)cc1", "growth": "75.3%"}, {"smiles": "CC(=O)/C(Br)=C/c1ccc(Br)o1", "growth": "5.9% (active)"}, {"smiles": "CC(C)n1nc(-c2ccc3oc(N)nc3c2)c2c(N)ncnc21", "growth": "-36.7% (active)"}, {"smiles": "CCCNNC(=O)c1ccc(CNC(=O)/C=C/c2ccccc2)cc1", "growth": "33.1% [2.5 µM]"}, {"smiles": "O=C(Nc1ncc(Cc2ccc(Cl)cc2)s1)C1=NCCCCN1", "growth": "107%"}, {"smiles": "COc1cc2c(c(OC)c1OC)CCC(c1cccc(C(=O)Nc3ccc([N+](=O)[O-])cc3)c1)O2", "note": "(stereo not given)", "growth": "70.1%"}, {"smiles": "C=CCn1c(SCC(=O)Nc2ccc(C(=O)/C=C/c3ccc(Cl)cc3)cc2)nnc1-c1ccccc1", "growth": "81.8%"}, {"smiles": "c1ccc(Cn2cc3c(c2)-c2nc(Nc4ccccc4)ncc2CC3)cc1", "growth": "97.3% [100 µM]"}, {"smiles": "Clc1nc(N2CCC[N+]3(CC2)CC[N+]2(CCCNCC2)CC3)nc(N2CCC[N+]3(CC2)CC[N+]2(CCCNCC2)CC3)n1", "note": "(stereo not given)", "growth": "72.8%"}, {"smiles": "C#C[C@]1(O)CC[C@H]2[C@@H]3CC=C4c5sc(-c6ccccc6)nc5CC[C@]4(C)[C@H]3CC[C@@]21C", "growth": "42.9%"}]}]}
